# Source: PubChem BioAssay (NCATS)
# Where “and” joins values, the source holds several entries; their conditions need not be identical. Equal entries are not always repeated. Results filed as inconclusive are left out. More than one record can exist for a structure, and the calls need not agree. Calls of active or inactive are those of the source. Unless noted, calls come from the whole dose curve.
# What was measured:
# [1] = target: Bile acid receptor (Homo sapiens) (UniProt Q96RI1); experiment: qHTS assay for small molecule antagonists of farnesoid X receptor signaling (AID 588526); note: % is set by controls: 0 for no effect and ±100 for the full control effect
# How it was run: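 Antagonist mode: titrated compounds tested against chenodeoxycholic acid stimulation (normalized to 50 uM CDCA and DMSO) in GeneBLAzer HEK293T cells for 16 h. Beta-lactamase read by CCF4 fluorescence; IC50 from Hill fits.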
# [2] = target: Bile acid receptor (Homo sapiens) (UniProt Q96RI1); experiment: qHTS assay for small molecule agonists of farnesoid X receptor signaling (AID 588527); conditions: HEK293T FXR-UAS-bla, beta-lactamase ratio, 16 h; activation: stronger effect = higher value;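 note: series mostly up to about 77 µM; 0% = vehicle basal and 100% = reference agonist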
# How it was run: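 FXR-UAS-bla HEK293T, 10% dialyzed FBS; cpds up to 92 uM titration, 16 h 37 C; CCF4 dye 2 h RT; fluorescence. Normalized to chenodeoxycholic acid 100 uM (100%) and DMSO (0%); Hill fit gives EC50, efficacy.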
# [3] = target: Glucocorticoid receptor (Homo sapiens) (UniProt P04150); experiment: qHTS assay for small molecule agonists of glucocorticoid receptor signaling (AID 588532; active = well fitted curve in the direction sought with a large enough effect in the signal ratio, with a control signal flat; the % refers to the signal ratio;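 note: 100% = dexamethasone at 0.1 µM and 0% = DMSO only wells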); conditions: HeLa MMTV-bla, beta-lactamase ratio, agonist, 18 h; activation: stronger effect = higher value, percent of dexamethasone control, DMSO zero
# How it was run: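 HeLa GRE-bla reporter cells; 18 h compound exposure at 37 C; 2 h CCF4 loading at room temperature; fluorescence at 460 and 530 nm; EC50 by Hill equation.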
# [4] = target: Glucocorticoid receptor (Homo sapiens) (UniProt P04150); experiment: qHTS assay for small molecule antagonists of glucocorticoid receptor signaling (AID 588533; active = well fitted inhibition curve with a large enough effect in the signal ratio, with a control signal flat, not every such curve was filed as active; the % refers to the signal ratio; note: % is set by controls: 0 for no effect and ±100 for the full control effect)
# How it was run: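 Antagonist-mode qHTS: compound titrations added to GRE-bla HeLa cells, then dexamethasone 2 nM final; 18 h, 37 C. CCF4 FRET fluorescence normalized to dexamethasone and DMSO; IC50 from Hill fit.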
# [5] = target: Peroxisome proliferator-activated receptor delta (Homo sapiens) (UniProt Q03181); experiment: qHTS assay for small molecule agonists of peroxisome proliferator-activated receptor delta signaling (AID 588534);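 note: 0% = DMSO basal wells and 100% = positive control agonist at 10 µM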
# How it was run: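 Cells carrying a PPAR-delta beta-lactamase reporter were treated with compounds for 18 h at 37 °C in agonist mode. CCF4 fluorescence was read after 2 h; EC50 and efficacy from Hill fits.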
# [6] = qHTS assay for small molecule antagonists of peroxisome proliferator-activated receptor delta signaling (AID 588535; active = well fitted inhibition curve with a large enough effect in the signal ratio, with a control signal flat, not every such curve was filed as active; the % refers to the signal ratio;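 for max response: cells co-treated with a PPAR-delta agonist as stimulator during compound exposure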); conditions: HEK293T PPARd-UAS-bla, beta-lactamase FRET ratio, 18 h; 460 nm channel
# How it was run: (§1)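 Antagonist-mode beta-lactamase reporter (GeneBLAzer PPAR-delta-UAS-bla) in HEK293T cells, 2% charcoal/dextran FBS, 4000 cells/well. Compound titrations, 18 h at 37 C; CCF4 ratio read, IC50 and efficacy from Hill fits.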
# [7] = target: Peroxisome proliferator-activated receptor delta (Homo sapiens) (UniProt Q03181); experiment: as above
# How it was run: as §1
# [8] = target: Peroxisome proliferator-activated receptor gamma (Homo sapiens) (UniProt P37231); experiment: qHTS assay for small molecule agonists of peroxisome proliferator-activated receptor gamma signaling (AID 588536; active = well fitted curve in the direction sought with a large enough effect in the signal ratio, with a control signal flat, not every such curve was filed as active; the % refers to the signal ratio;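 note: 0% = DMSO basal wells and 100% = rosiglitazone at 2 µM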)
# How it was run: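 PPAR-gamma-UAS-bla HEK293 cells in medium with 1% charcoal/dextran-treated FBS were exposed to compounds for 16 h at 37 C. Beta-lactamase activity was read with CCF4 substrate (405 nm excitation, 460/530 nm emission).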
# [9] = target: Peroxisome proliferator-activated receptor gamma (Homo sapiens) (UniProt P37231); experiment: qHTS assay for small molecule antagonists of peroxisome proliferator-activated receptor gamma signaling (AID 588537; active = well fitted inhibition curve with a large enough effect in the signal ratio, with a control signal flat, not every such curve was filed as active; the % refers to the signal ratio; note: potency is the fitted concentration of half-maximal effect)
# How it was run: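 PPARγ-UAS-bla HEK293 cells (3000/well) in 1% charcoal/dextran-stripped FBS are treated with compound, then stimulated with 50 nM rosiglitazone for 16 h at 37 °C. Read-out is CCF4 β-lactamase fluorescence after 2 h at RT. IC50 comes from Hill fits normalised to rosiglitazone and DMSO.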
# [10] = target: Thyroid hormone receptor beta (Homo sapiens) (UniProt P10828); experiment: qHTS assay for small molecule antagonists of thyroid hormone receptor beta signaling (AID 588547; active = well fitted inhibition curve with a large enough effect in the signal ratio, with a control signal flat, not every such curve was filed as active; the % refers to the signal ratio;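 note: cells stimulated with 0.4 nM T3 agonist during compound exposure; series mostly up to about 77 µM; % is set by controls: 0 for no effect and ±100 for the full control effect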); conditions: TR-UAS-bla HEK293, beta-lactamase ratio, antagonist mode, 18 h
# How it was run: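 TR-UAS-bla GripTite HEK293 cells in 2% charcoal/dextran FBS medium; compounds 0.59 nM to 92 uM with T3 at 0.4nM final, 18 h at 37 C. Beta-lactamase read by CCF4 fluorescence (460/530 nm); Hill fits gave IC50 and efficacy.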
# [11] = target: Peroxisome proliferator-activated receptor alpha (Homo sapiens) (UniProt Q07869); experiment: qHTS assay for small molecule agonists of the peroxisome proliferator-activated receptor alpha (PPARalpha) signaling pathway (AID 651778; active = well fitted curve in the direction sought with a large enough effect; an effect the other way counts as inactive or inconclusive; note: % of control where 0% means no effect); conditions: PathHunter PPARalpha complementation, chemiluminescence, 6 h; max response: stronger effect = higher value
# How it was run: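 Enzyme-fragment complementation assay in which ligand-bound PPARalpha translocates and forms an active enzyme that generates chemiluminescence. Cells were plated overnight, exposed to compound for 6 hr at 37 C, and then given detection reagent for 60 min at room temperature.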
# [12] = qHTS assay for small molecule agonists of the antioxidant response element (ARE) signaling pathway measured by Nrf2-dependant transcriptional activity (AID 720636; active = well fitted curve in the direction sought with a large enough effect in the repeat runs; an effect the other way counts as inactive or inconclusive;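 note: HepG2 cells with an ARE-driven luciferase reporter; % of control where 0% means no effect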)
# How it was run: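 Reporter gene assay, HepG2 ARE-luc: 16 hr compound, 37 C, 5% CO2; read-out luciferase luminescence.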
# [13] = qHTS assay for cell viability of HEK293 cells (AID 743288; active = well fitted curve in the direction sought with a large enough effect; an effect the other way counts as inactive or inconclusive; note: % is set by controls: 0 for no effect and ±100 for the full control effect; nearly all actives have a fitted effect of over 50% in size); conditions: ATP luminescence (CellTiter-Glo), 18 h; max response: stronger effect = lower value
# How it was run: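 Environmental chemicals tested in qHTS format against parental HEK293 cells; 18 h treatment, 37 C; read-out ATP luminescence (CellTiter-Glo), 30 min RT development.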
# [14] = qHTS assay for cell viability of the p53RE-bla HCT-116 cell line (AID 743292; active = well fitted curve in the direction sought with a large enough effect; an effect the other way counts as inactive or inconclusive; note: % is set by controls: 0 for no effect and ±100 for the full control effect; nearly all actives have a fitted effect of over 55% in size)
# How it was run: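 Readout: CellTiter-Glo luminescence after 30 min RT. Treatment: compounds in DMSO, 16 h, 37 C. Cells: CellSensor p53RE-bla HCT-116, 4,000/well, preincubated 5 h.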
# [15] = target: Androgen receptor (Homo sapiens) (UniProt P10275); experiment: qHTS assay for small molecule agonists of androgen receptor signaling (AID 588515; active = well fitted curve in the direction sought with a large enough effect in the signal ratio, with a control signal flat; the % refers to the signal ratio; note: % is set by controls: 0 for no effect and ±100 for the full control effect); conditions: AR-UAS-bla HEK293, beta-lactamase ratio, agonist 16 h; stronger effect = higher value
# How it was run: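 EC50 and efficacy came from Hill fits of titrations (up to 92 uM) normalized to 30 nM R1881 as 100% and DMSO as 0%. Compound exposure was 16 h at 37 C on AR-UAS-bla HEK293 cells, with a 405/460/530 nm CCF4 fluorescence read.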
# [16] = target: Vitamin D3 receptor (Homo sapiens) (UniProt P11473); experiment: qHTS assay for small molecule agonists of vitamin D receptor signaling (AID 588543);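 note: 0% = DMSO basal and 100% = reference agonist control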
# How it was run: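 β-lactamase reporter, VDR-UAS-bla HEK293T, agonist mode. Cells plated 5 h at 37 °C, compound titration 16 h at 37 °C, CCF4 dye 2 h RT, ratio 460/530 nm. Hill fit → EC50, efficacy vs 50 nM 1α,25-(OH)2D3.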
# [17] = target: Thyroid hormone receptor beta (Homo sapiens) (UniProt P10828); experiment: qHTS assay for small molecule agonists of thyroid hormone receptor beta signaling (AID 588545);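 note: 0% = DMSO only and 100% = 10 nM T3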
# How it was run: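 Efficacy and EC50 values derive from Hill fits of qHTS titration data, normalized to 10 nM T3 and DMSO-only wells. HEK 293 reporter cells were stimulated for 18 hrs at 37 C, with beta-lactamase activity measured by CCF4 fluorescence.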
# [18] = qHTS assay for small molecule agonists of the antioxidant response element (ARE) signaling pathway (AID 651741; active = well fitted activation curve with a large enough effect in the signal ratio; the % refers to the signal ratio; note: potency is the fitted concentration of half-maximal effect)
# How it was run: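 CellSensor ARE-bla HepG2 cells (2,000/well) carrying ARE-driven beta-lactamase, exposed 16 h at 37 C. LiveBLAzer B/G FRET substrate added for 2 h at room temperature; fluorescence intensity read.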
# [19] = qHTS assay for small molecule activators of the nuclear factor-kappa B (NF-kB) signaling pathway (AID 651749; active = well fitted activation curve with a large enough effect in the signal ratio; the % refers to the signal ratio; note: series mostly up to about 77 µM; % of control where 0% means no effect); conditions: NF-kB-bla ME-180 cells, beta-lactamase FRET ratio, 16 h; activation: stronger effect = higher value
# How it was run: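 NF-kB-bla ME-180 cells carrying a beta-lactamase reporter under an NF-kB response element, 2,000 cells/well, exposed to compound for 16 hr at 37C; FRET-based beta-lactamase fluorescence read-out of pathway activation.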
# [20] = qHTS assay for environmental chemicals that activate the Aryl hydrocarbon Receptor (AhR) signaling pathway (AID 651777; active = well fitted curve in the direction sought with a large enough effect; an effect the other way counts as inactive or inconclusive; note: % of control where 0% means no effect; nearly all actives have a fitted effect of over 15% in size); conditions: 1A2-DRE human hepatoma cells, luciferase, 24 h; activation: stronger effect = higher value
# How it was run: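 Stable CYP1A2 promoter/DRE-luciferase human hepatoma line treated 24 hr; One-Glo luminescence, 30 min RT.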
# [21] = qHTS assay for small molecule agonists of the antioxidant response element (ARE) signaling pathway measured by Nrf2-dependant transcriptional activity - cell viability counter screen (AID 720653; active = well fitted curve in the direction sought with a large enough effect in the repeat runs; an effect the other way counts as inactive or inconclusive; note: % is set by controls: 0 for no effect and ±100 for the full control effect); conditions: ARE-bla HepG2 viability, CellTiter-Glo ATP luminescence, 16 h; max response: stronger effect = lower value
# How it was run: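 ARE-bla HepG2 cells treated with compounds for 16 h at 37C; this counter screen measures viability as intracellular ATP by CellTiter-Glo luminescence after 30 min at room temperature.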
# [22] = target: Vitamin D3 receptor (Homo sapiens) (UniProt P11473); experiment: qHTS assay for small molecule antagonists of vitamin D receptor signaling (AID 588541)
# How it was run: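 VDR-UAS-bla HEK293T cells in 2% charcoal-stripped FBS were stimulated with 1-alpha,25-dihydroxyvitamin D3 (3 nM final) plus compound for 16 h at 37 C. The beta-lactamase CCF4 readout was normalized to 50 nM agonist and DMSO, and Hill fits gave IC50.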
# [23] = qHTS assay for small molecule agonists of retinoid X receptor alpha signaling (AID 588544); conditions: HEK293T RXRa-UAS-bla, beta-lactamase reporter, 18 h; 530 nm emission; note: potency is the fitted concentration of half-maximal effect
# [24] = target: Retinoic acid receptor RXR-alpha (Homo sapiens) (UniProt P19793); experiment: as above
# [25] = qHTS assay for small molecule antagonists of retinoid X receptor alpha signaling (AID 588546; active = well fitted inhibition curve with a large enough effect in the signal ratio, with a control signal flat, not every such curve was filed as active; the % refers to the signal ratio); conditions: HEK293T RXRa-UAS-bla, beta-lactamase ratio, antagonist mode; measured here: W530 green channel, cytotoxicity proxy
# How it was run: (§2)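 Beta-lactamase reporter inhibition, read as CCF4 fluorescence ratio (ex 405, em 460/530 nm) after 2 h at RT. HEK293T UAS-bla cells, 2500/well, were stimulated with 9-cis-RA at 500 or 100 nM final alongside test compound for 18 h at 37 C.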
# [26] = target: Retinoic acid receptor RXR-alpha (Homo sapiens) (UniProt P19793); experiment: as above; conditions: HEK293T RXRa-UAS-bla, beta-lactamase ratio, antagonist mode
# How it was run: as §2
# [27] = qHTS assay for small molecule activators of the p53 signaling pathway (AID 651743; active = well fitted activation curve with a large enough effect in the signal ratio, not every such curve was filed as active; the % refers to the signal ratio; note: series mostly up to about 92 µM; % of control where 0% means no effect); conditions: HCT-116 p53RE-bla, beta-lactamase FRET ratio, 16 h; activation: stronger effect = higher value
# How it was run: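 p53RE-bla HCT-116 cells carrying a beta-lactamase reporter under p53 response elements were exposed to compounds for 16 hours at 37 C. Reporter activity read as fluorescence after 2 hours at room temperature with LiveBLAzer B/G FRET substrate.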
# [28] = target: Nuclear receptor subfamily 1 group I member 2 (Rattus norvegicus) (UniProt Q9R1A7); experiment: qHTS assay for small molecule activators of the rat pregnane X receptor (rPXR) signaling pathway (AID 651751; call rule not given here; note: 0% is about no effect); conditions: rPXR reporter cells, luciferase (One-Glo), 24 h
# Sequence of Vitamin D3 receptor (Homo sapiens) (P11473 whole entry, looked up): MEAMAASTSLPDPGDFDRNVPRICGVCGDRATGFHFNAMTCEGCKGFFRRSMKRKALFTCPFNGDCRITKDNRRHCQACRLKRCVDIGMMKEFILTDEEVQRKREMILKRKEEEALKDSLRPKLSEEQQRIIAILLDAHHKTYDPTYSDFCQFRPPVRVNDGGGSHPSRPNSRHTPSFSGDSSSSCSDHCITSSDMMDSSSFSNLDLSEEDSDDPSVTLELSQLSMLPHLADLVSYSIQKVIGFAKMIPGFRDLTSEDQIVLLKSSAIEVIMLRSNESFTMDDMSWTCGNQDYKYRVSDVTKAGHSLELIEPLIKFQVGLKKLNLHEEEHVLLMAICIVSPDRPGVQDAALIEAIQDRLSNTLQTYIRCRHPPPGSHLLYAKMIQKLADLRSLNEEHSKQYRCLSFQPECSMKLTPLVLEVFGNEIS
# Sequence of Peroxisome proliferator-activated receptor alpha (Homo sapiens) (Q07869 whole entry, looked up, the tested form may be a part): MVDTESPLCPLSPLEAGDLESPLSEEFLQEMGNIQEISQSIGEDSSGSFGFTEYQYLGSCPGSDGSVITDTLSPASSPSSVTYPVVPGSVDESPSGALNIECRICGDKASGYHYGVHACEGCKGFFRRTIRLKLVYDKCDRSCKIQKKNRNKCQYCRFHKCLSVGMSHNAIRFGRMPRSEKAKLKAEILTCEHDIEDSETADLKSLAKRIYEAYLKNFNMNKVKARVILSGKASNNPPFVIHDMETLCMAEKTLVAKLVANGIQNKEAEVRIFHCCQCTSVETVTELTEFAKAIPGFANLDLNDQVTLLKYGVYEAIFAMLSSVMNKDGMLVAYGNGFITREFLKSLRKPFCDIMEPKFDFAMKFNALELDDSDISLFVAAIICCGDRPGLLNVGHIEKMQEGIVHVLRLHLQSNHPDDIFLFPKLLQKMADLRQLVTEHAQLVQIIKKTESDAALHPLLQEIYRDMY
# Sequence of Peroxisome proliferator-activated receptor delta (Homo sapiens) (Q03181 whole entry, looked up): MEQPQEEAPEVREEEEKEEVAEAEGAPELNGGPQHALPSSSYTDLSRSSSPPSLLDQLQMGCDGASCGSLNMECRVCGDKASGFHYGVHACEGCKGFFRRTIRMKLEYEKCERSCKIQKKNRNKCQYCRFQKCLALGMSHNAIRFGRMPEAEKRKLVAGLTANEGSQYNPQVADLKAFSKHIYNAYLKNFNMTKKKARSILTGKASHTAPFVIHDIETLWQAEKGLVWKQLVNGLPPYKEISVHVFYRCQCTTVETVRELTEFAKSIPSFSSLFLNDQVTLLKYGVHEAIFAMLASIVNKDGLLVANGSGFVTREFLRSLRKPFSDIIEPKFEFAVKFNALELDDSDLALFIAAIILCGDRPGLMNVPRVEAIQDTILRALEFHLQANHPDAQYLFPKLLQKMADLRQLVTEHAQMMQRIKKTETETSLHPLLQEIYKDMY
# Sequence of Thyroid hormone receptor beta (Homo sapiens) (P10828 whole entry, looked up): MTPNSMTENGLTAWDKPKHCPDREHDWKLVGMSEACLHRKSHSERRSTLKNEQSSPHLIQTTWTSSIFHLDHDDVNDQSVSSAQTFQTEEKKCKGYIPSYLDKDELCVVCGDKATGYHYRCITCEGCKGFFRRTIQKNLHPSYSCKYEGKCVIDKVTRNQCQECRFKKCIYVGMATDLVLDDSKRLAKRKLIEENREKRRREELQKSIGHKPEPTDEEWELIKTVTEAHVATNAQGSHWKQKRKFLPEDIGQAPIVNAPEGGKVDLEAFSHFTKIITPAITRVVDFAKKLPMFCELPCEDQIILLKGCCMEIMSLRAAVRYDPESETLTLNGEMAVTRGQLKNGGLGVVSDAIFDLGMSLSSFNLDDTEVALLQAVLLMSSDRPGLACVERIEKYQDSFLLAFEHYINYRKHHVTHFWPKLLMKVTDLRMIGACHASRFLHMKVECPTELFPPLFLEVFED
# Sequence of Glucocorticoid receptor (Homo sapiens) (P04150 whole entry, looked up): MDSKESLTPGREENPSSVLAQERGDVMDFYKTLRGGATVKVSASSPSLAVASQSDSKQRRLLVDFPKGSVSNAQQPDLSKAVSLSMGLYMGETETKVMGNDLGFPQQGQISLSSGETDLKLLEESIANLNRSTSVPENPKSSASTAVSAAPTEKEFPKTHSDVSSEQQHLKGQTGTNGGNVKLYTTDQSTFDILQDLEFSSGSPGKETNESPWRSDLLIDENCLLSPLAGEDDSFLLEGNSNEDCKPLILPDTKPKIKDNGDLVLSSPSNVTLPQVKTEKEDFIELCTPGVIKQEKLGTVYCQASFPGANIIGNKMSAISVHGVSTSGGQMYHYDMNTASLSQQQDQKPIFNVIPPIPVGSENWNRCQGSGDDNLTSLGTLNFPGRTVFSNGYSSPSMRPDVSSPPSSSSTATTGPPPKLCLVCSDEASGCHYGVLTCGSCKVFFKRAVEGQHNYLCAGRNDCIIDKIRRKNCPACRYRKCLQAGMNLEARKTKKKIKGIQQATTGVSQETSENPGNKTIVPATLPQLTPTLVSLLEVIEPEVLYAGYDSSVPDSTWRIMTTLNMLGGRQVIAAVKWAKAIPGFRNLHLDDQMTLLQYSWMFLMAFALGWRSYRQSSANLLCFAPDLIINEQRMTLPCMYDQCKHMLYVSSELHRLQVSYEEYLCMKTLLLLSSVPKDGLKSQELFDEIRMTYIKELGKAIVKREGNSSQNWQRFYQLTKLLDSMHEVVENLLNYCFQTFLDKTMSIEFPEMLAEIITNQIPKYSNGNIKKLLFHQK
# Sequence of Peroxisome proliferator-activated receptor gamma (Homo sapiens) (P37231 whole entry, looked up): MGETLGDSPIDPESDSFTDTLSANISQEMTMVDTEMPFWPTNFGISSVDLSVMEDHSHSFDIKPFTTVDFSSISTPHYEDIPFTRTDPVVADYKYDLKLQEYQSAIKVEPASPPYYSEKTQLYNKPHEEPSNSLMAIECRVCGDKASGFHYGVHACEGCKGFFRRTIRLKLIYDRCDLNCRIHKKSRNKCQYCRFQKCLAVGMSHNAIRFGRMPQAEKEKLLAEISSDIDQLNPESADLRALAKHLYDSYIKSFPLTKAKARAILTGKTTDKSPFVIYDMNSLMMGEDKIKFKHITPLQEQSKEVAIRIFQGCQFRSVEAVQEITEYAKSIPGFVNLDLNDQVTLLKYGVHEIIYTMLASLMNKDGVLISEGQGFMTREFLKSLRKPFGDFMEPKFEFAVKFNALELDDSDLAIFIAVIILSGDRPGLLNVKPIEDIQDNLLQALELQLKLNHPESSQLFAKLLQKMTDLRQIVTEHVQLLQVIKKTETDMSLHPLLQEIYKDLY
# Sequence of Bile acid receptor (Homo sapiens) (Q96RI1 whole entry, looked up): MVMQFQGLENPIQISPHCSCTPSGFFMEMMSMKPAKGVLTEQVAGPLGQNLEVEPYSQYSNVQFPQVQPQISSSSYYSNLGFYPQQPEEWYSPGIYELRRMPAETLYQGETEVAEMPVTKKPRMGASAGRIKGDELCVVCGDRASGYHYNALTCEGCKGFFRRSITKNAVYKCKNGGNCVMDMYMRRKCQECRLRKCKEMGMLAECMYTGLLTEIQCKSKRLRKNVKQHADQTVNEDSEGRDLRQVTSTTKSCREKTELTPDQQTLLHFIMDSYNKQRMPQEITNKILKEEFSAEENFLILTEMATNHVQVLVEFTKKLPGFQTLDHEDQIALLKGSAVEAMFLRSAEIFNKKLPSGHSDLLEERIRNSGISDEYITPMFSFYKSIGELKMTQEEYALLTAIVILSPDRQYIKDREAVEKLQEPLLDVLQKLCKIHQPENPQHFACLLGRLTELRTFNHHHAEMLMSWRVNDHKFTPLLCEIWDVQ
# Sequence of Retinoic acid receptor RXR-alpha (Homo sapiens) (P19793 whole entry, looked up): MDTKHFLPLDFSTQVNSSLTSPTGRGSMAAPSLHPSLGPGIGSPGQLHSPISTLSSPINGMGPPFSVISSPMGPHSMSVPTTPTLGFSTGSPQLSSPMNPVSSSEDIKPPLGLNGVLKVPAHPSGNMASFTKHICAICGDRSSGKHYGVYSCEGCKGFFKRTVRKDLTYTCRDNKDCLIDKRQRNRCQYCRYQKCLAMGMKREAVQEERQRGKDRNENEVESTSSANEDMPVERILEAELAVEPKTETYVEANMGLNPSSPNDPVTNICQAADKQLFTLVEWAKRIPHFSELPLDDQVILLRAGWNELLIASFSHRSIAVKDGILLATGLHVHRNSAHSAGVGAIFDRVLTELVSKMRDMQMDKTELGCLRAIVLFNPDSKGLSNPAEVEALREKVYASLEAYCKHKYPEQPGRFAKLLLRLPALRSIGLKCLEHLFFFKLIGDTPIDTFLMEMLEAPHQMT
# Sequence of Androgen receptor (Homo sapiens) (P10275 whole entry, looked up): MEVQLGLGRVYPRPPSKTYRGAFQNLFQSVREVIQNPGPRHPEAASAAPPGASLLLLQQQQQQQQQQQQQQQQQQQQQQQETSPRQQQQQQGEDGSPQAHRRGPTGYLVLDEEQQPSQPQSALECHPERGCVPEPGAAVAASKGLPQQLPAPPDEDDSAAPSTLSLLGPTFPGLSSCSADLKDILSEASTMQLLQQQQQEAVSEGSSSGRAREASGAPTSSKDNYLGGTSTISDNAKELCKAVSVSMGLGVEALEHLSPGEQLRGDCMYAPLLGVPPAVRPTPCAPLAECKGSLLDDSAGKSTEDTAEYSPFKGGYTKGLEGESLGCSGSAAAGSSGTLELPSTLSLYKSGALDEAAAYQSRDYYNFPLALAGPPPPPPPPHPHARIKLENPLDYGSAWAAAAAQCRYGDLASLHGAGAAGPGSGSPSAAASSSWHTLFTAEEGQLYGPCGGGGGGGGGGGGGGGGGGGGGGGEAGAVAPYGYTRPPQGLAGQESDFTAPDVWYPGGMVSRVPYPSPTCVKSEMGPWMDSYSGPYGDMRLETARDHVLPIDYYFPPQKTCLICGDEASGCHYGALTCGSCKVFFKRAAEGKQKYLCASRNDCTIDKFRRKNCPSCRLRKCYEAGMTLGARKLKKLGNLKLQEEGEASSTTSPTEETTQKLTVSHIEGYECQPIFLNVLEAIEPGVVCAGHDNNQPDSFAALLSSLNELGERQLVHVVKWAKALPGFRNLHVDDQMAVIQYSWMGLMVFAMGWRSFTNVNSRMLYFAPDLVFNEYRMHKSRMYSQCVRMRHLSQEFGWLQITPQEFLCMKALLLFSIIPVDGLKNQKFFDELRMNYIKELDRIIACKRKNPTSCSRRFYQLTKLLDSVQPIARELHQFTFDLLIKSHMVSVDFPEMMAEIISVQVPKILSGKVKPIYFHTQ
compound,measurement,setting,value
CCCN(CCOc1c(Cl)cc(Cl)cc1Cl)C(=O)n1ccnc1,Potency,[1],inactive
same,activation,[2],4.58% (inactive)
same,activation,[3],3.18% (inactive) and 2.99% (inactive)
same,Potency,[4],inactive
same,outcome,[5],inactive
same,max response,[6],26.8% and 55.9%
same,Potency,[7],inactive
same,Potency,[8],inactive
same,Potency,[9],44.7 µM (active) and inactive
same,activity change % (negative = inhibition),[10],22.9% (inactive)
same,max response,[11],-1.45% (inactive) and -1.52% (inactive)
same,Potency,[12],inactive
same,max response,[13],-28.6% (inactive) and -28.7% (inactive)
same,Potency,[14],inactive
CCOc1cc(C(C)(C)C)ccc1C1COC(c2c(F)cccc2F)=N1 (stereo not drawn),activation,[15],-19.9% (inactive)
same,outcome,[5],inactive
same,max response,[6],-21.7%
same,Potency,[7],inactive
same,outcome,[16],inactive
same,Potency,[17],inactive
same,activity change % (negative = inhibition),[10],-28.7% (inactive)
same,Potency,[18],12.2 µM (active)
same,activation,[19],3.07% (inactive)
same,activation,[20],6.58% (inactive)
same,max response,[21],-8.55% (inactive)
same,max response,[13],-20% (inactive)
CSc1nnc(C(C)(C)C)c(=O)n1N,Potency,[1],inactive
same,activation,[2],-6.5% (inactive)
same,activation,[3],-5.36% (inactive)
same,Potency,[4],inactive
same,outcome,[5],inactive
same,max response,[6],-34.1%
same,Potency,[7],inactive
same,Potency,[22],inactive
same,outcome,[16],inactive
same,max response,[23],-15.9%
same,Potency,[24],39.8 µM (active)
same,Potency,[17],inactive
same,max response,[25],-12%
same,max response,[26],6.64% (inactive)
same,activation,[27],-4.16% (inactive)
same,activation,[19],-0.061% (inactive)
same,max response,[11],-2.71% (inactive)
same,Potency,[12],inactive
same,max response,[21],6.99% (inactive)
same,max response,[13],-4.13% (inactive)
same,Potency,[14],inactive
same,max response,[28],0.612% (inactive)
